PubChem BioAssay AID1159580 (chemical genetic matrix, 2015)
Out of some 5,500 compounds screened, about 2,000 (36%) were called active. Not shown: some 18% with an inconclusive outcome. No stated cut-off is given here; in the data, active means normalized growth mostly below about 0.91 (no sharp cut-off); inconclusive means no clear call, values can overlap the other calls; inactive means mostly above about 0.92. The list shows a part of the results.

Assay: chemical genetic growth profiling, strain panel (AID 1159580);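 further: tested at 20 µM; growth read once vehicle control cultures reached saturation at 30 °C; 1 = growth at the plate median or of vehicle wells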
Settings: S. cerevisiae deletion strains, growth OD

Measured: normalized growth

Oc1ccc2c(c1)O[C@H](c1ccc(O)c(O)c1)[C@@H](O)C2
inactive: locus YAL013W, strain DEP1, stronger effect = lower value 1.03 | locus YAL021C, strain ccr4, stronger effect = lower value 1.02 | locus YAL026C, strain drs2, stronger effect = lower value 1.03 | locus YAL030W, strain snc1, stronger effect = lower value 1.02 | locus YBL061C, strain skt5, stronger effect = lower value 1.04 | locus YBR009C, strain hhf1, stronger effect = lower value 1.03 | locus YBR021W, strain FUR4, stronger effect = lower value 1.04 | locus YBR023C, strain chs3, stronger effect = lower value 1.03 | locus YBR171W, strain sec66, stronger effect = lower value 1.03 | locus YBR229C, strain ROT2, stronger effect = lower value 1.03 | locus YBR231C, strain swc5, stronger effect = lower value 1.03 | locus YBR279W, strain paf1, stronger effect = lower value 1.02 | locus YCL011C, strain gbp2, stronger effect = lower value 1.02 | locus YCL016C, strain dcc1, stronger effect = lower value 1.02 | locus YCL029C, strain bik1, stronger effect = lower value 1.02 | locus YCL061C, strain MRC1, stronger effect = lower value 1.02 | locus YCL069W, strain vba3, stronger effect = lower value 1.03 | locus YCR088W, strain abp1, stronger effect = lower value 1.02 | locus YDL005C, strain med2, stronger effect = lower value 1.02 | locus YDL035C, strain GPR1, stronger effect = lower value 1.07 | locus YDL040C, strain nat1, stronger effect = lower value 1.03 | locus YDL074C, strain BRE1, stronger effect = lower value 1.08 | locus YDL101C, strain DUN1, stronger effect = lower value 1.03 | locus YDL134C, strain PPH21, stronger effect = lower value 1.05 | locus YDL185W, strain tfp1, stronger effect = lower value 0.989 | locus YDL192W, strain arf1, stronger effect = lower value 1.03 | locus YDR001C, strain nth1, stronger effect = lower value 1.03 | locus YDR069C, strain doa4, stronger effect = lower value 1.03 | locus YDR101C, strain arx1, stronger effect = lower value 1 | locus YDR137W, strain rgp1, stronger effect = lower value 1.01 | locus YDR150W, strain NUM1, stronger effect = lower value 1.03 | locus YDR159W, strain sac3, stronger effect = lower value 1.04 | locus YDR162C, strain NBP2, stronger effect = lower value 1.04 | locus YDR195W, strain ref2 0.991 | locus YDR297W, strain sur2, stronger effect = lower value 1.03 | locus YDR318W, strain mcm21, stronger effect = lower value 1.01 | locus YDR334W, strain swr1, stronger effect = lower value 1.04 | locus YDR335W, strain msn5, stronger effect = lower value 1.03 | locus YDR388W, stronger effect = lower value 0.992 | locus YDR392W, strain spt3, stronger effect = lower value 1.03 | locus YDR502C, strain sam2, stronger effect = lower value 0.993 | locus YEL003W, strain gim4, stronger effect = lower value 1.03 | locus YEL037C, strain rad23, stronger effect = lower value 1.02 | locus YEL061C, strain CIN8 (second series), stronger effect = lower value 1.03 | locus YEL061C, strain CIN8, stronger effect = lower value 1.03 | locus YER015W, strain faa2, stronger effect = lower value 1.02 | locus YER016W, strain bim1, stronger effect = lower value 1.02 | locus YER110C, stronger effect = lower value 1.02 | locus YER111C, strain swi4, stronger effect = lower value 1.03 | locus YER155C, strain BEM2 (second series), stronger effect = lower value 1.03 | locus YER155C, strain BEM2, stronger effect = lower value 1.03 | locus YER167W, strain BCK2, stronger effect = lower value 1.03 | locus YFR010W, strain ubp6, stronger effect = lower value 1.02 | locus YGL078C, strain dbp3, stronger effect = lower value 1.01 | locus YGL086W, strain mad1, stronger effect = lower value 0.997 | locus YGL167C, strain pmr1, stronger effect = lower value 1.02 | locus YGL173C, strain kem1, stronger effect = lower value 1.04 | locus YGL227W, strain vid30, stronger effect = lower value 1.03 | locus YGL240W, strain doc1, stronger effect = lower value 1.03 | locus YGL248W, strain PDE1, stronger effect = lower value 1.06 | locus YGL253W, strain hxk2, stronger effect = lower value 1.02 | locus YGR078C, strain PAC10, stronger effect = lower value 1.04 | locus YGR135W, strain pre9, stronger effect = lower value 1.01 | locus YGR252W, strain gcn5, stronger effect = lower value 0.989 | locus YHR013C, strain ard1, stronger effect = lower value 1.02 | locus YHR027C, strain rpn1, stronger effect = lower value 1.02 | locus YHR030C, strain SLT2, stronger effect = lower value 1.03 | locus YHR079C, strain IRE1 (second series), stronger effect = lower value 1 | locus YHR094C, strain hxt1, stronger effect = lower value 0.99 | locus YHR129C, strain ARP1, stronger effect = lower value 1.03 | locus YHR142W, strain chs7, stronger effect = lower value 1.04 | locus YHR200W, strain rpn10, stronger effect = lower value 1 | locus YIL066C, strain RNR3, stronger effect = lower value 1.04 | locus YIL073C, strain SPO22, stronger effect = lower value 1.1 | locus YIL125W, strain kgd1, stronger effect = lower value 1.02 | locus YIR030C, strain dcg1, stronger effect = lower value 1 | locus YJL092W, strain hpr5, stronger effect = lower value 1.02 | locus YJL095W, strain BCK1 (second series), stronger effect = lower value 1.03 | locus YJL095W, strain BCK1, stronger effect = lower value 1.08 | locus YJL115W, strain asf1, stronger effect = lower value 1.02 | locus YJL129C, strain trk1, stronger effect = lower value 1.04 | locus YJL134W, strain LCB3, stronger effect = lower value 1.03 | locus YJL154C, strain vps35, stronger effect = lower value 1.02 | locus YJL164C, strain tpk1, stronger effect = lower value 1.03 | locus YJL166W, strain qcr8, stronger effect = lower value 1.03 | locus YJL168C, strain set2, stronger effect = lower value 1.01 | locus YJL187C, strain SWE1 (second series), stronger effect = lower value 1.04 | locus YJL187C, strain SWE1, stronger effect = lower value 1.03 | locus YJR043C, strain POL32, stronger effect = lower value 1.06 | locus YKL009W, strain mrt4, stronger effect = lower value 1.01 | locus YKL068W, stronger effect = lower value 0.988 | locus YKL085W, strain MDH1 (second series), stronger effect = lower value 1.01 | locus YKL085W, strain MDH1, stronger effect = lower value 1.01 | locus YKL160W, strain elf1, stronger effect = lower value 1.02 | locus YKL190W, strain CNB1, stronger effect = lower value 1.03 | locus YKR001C, strain vps1, stronger effect = lower value 1.04 | locus YKR026C, strain gcn3, stronger effect = lower value 1.02 | locus YKR091W, strain srl3, stronger effect = lower value 1.03 | locus YLL001W, strain dnm1, stronger effect = lower value 1.02 | locus YLL026W, stronger effect = lower value 1.03 | locus YLL041C, strain sdh2, stronger effect = lower value 1.03 | locus YLR027C, strain aat2, stronger effect = lower value 1.02 | locus YLR039C, strain RIC1, stronger effect = lower value 1.23 | locus YLR058C, strain SHM2, stronger effect = lower value 1.04 | locus YLR102C, strain apc9, stronger effect = lower value 0.992 | locus YLR221C, strain rsa3, stronger effect = lower value 1.02 | locus YLR258W, strain gsy2, stronger effect = lower value 1.03 | locus YLR262C, strain YPT6 (second series), stronger effect = lower value 1.04 | locus YLR262C, strain YPT6, stronger effect = lower value 1.25 | locus YLR268W, strain sec22, stronger effect = lower value 1.02 | locus YLR320W, strain mms22, stronger effect = lower value 1.05 | locus YLR330W, strain CHS5, stronger effect = lower value 1.03 | locus YLR342W, strain FKS1, stronger effect = lower value 1.03 | locus YLR357W, strain rsc2, stronger effect = lower value 1.06 | locus YLR370C, strain arc18, stronger effect = lower value 1.04 | locus YLR371W, strain rom2, stronger effect = lower value 1.02 | locus YLR384C, strain iki3, stronger effect = lower value 1.03 | locus YLR418C, strain cdc73, stronger effect = lower value 1.03 | locus YML016C, strain PPZ1, stronger effect = lower value 1.03 | locus YML032C, strain rad52, stronger effect = lower value 1.01 | locus YML120C, strain ndi1, stronger effect = lower value 1.03 | locus YML124C, strain tub3, stronger effect = lower value 1.01 | locus YMR058W, strain fet3, stronger effect = lower value 1.02 | locus YMR078C, strain ctf18, stronger effect = lower value 0.992 | locus YMR125W, strain sto1, stronger effect = lower value 1.02 | locus YMR129W, stronger effect = lower value 1.03 | locus YMR205C, strain PFK2, stronger effect = lower value 1.06 | locus YMR223W, strain ubp8, stronger effect = lower value 0.999 | locus YMR231W, strain pep5, stronger effect = lower value 1.01 | locus YMR307W, strain GAS1, stronger effect = lower value 1.2 | locus YNL067W, strain RPL9B, stronger effect = lower value 1.02 | locus YNL071W, strain lat1, stronger effect = lower value 1.05 | locus YNL153C, strain GIM3, stronger effect = lower value 1.04 | locus YNL209W, strain ssb2, stronger effect = lower value 1.01 | locus YNL233W, strain BNI4, stronger effect = lower value 1.04 | locus YNL248C, strain rpa49, stronger effect = lower value 1.03 | locus YNL250W, strain rad50, stronger effect = lower value 1.01 | locus YNL271C, strain bni1, stronger effect = lower value 1.03 | locus YNL298W, strain CLA4, stronger effect = lower value 1.01 | locus YNL307C, strain MCK1, stronger effect = lower value 1.01 | locus YNL322C, strain KRE1 (second series), stronger effect = lower value 1.02 | locus YNR049C, strain mso1, stronger effect = lower value 1.03 | locus YNR052C, strain pop2, stronger effect = lower value 1 | locus YOL012C, strain htz1 0.833 | locus YOL147C, strain pex11, stronger effect = lower value 0.996 | locus YOR001W, strain rrp6, stronger effect = lower value 1.03 | locus YOR061W, strain CKA2, stronger effect = lower value 1.04 | locus YOR069W, strain VPS5, stronger effect = lower value 1.03 | locus YOR070C, strain gyp1, stronger effect = lower value 1.03 | locus YOR080W, strain dia2, stronger effect = lower value 1.02 | locus YOR083W, strain WHI5, stronger effect = lower value 1.02 | locus YOR106W, strain vam3, stronger effect = lower value 1.03 | locus YOR136W, strain idh2, stronger effect = lower value 0.996 | locus YOR144C, strain elg1, stronger effect = lower value 0.992 | locus YOR184W, strain ser1, stronger effect = lower value 1.05 | locus YOR265W, strain rbl2, stronger effect = lower value 1.03 | locus YOR270C, strain vph1, stronger effect = lower value 1.06 | locus YOR290C, strain snf2, stronger effect = lower value 1.05 | locus YOR316C, strain cot1, stronger effect = lower value 0.999 | locus YPL051W, strain arl3, stronger effect = lower value 1.01 | locus YPL078C, strain atp4, stronger effect = lower value 1.02 | locus YPL106C, strain sse1, stronger effect = lower value 0.998 | locus YPL240C, strain hsp82, stronger effect = lower value 1.02 | locus YPR119W, strain clb2, stronger effect = lower value 0.996 | locus YPR141C, strain kar3, stronger effect = lower value 1.01 | locus YPR163C, strain tif3, stronger effect = lower value 0.999 | locus YPR167C, strain met16, stronger effect = lower value 0.996 | strain wtn01, stronger effect = lower value 1.02
